{"source": "PubChem BioAssay (Tox21)", "note": "Several values for one entry are separate records, joined by “and”; a condition that tells them apart may be missing. Equal entries are not always repeated. Records with an inconclusive call do not appear. A call without a number means that no potency is given here. Activity calls are given as the source filed them. The call rests on the fitted dose curve; in most records, active means well fitted activation curve with a large enough effect in the repeat runs; inconclusive means weak or mixed curves; inactive means flat fitted curve, though single readings scatter. Potency means the concentration at half of the fitted maximal effect.", "data": [{"experiment": "A CellTox Green Cytotoxicity Assay to monitor cytotoxicity in HEK293 cells - 24 hour (AID 1224875); further: nearly all actives have a fitted effect of over 45% in size", "settings": "CellTox Green fluorescence; series mostly up to 76.8 µM", "text": "National Center for Advancing Translational Sciences [NCATS]\nNIH Chemical Genomics Center [NCGC]\nU.S. Environmental Protection Agency [EPA]\nNational Institutes of Environmental Health Sciences [NIEHS]\nNational Toxicology Program [NTP]\nCell-based models are critical for drug discovery. Determining the natural cytotoxic effects resulting from test compounds is an essential research activity. A CellTox Green Cytotoxicity Assay to monitor cytotoxicity in real time of continues cell culture during 40 hours of the compound treatment was used to screen Tox21 10K library compounds in Hek293 cells. CellTox Green Cytotoxicity Assay is a nonlytic, homogeneous, biofluorescent method to measure cytotoxicity in cell culture after experimental manipulation. The assay system uses a proprietary asymmetric cyanine dye that is excluded from viable cells but preferentially stains the dead cell's DNA. […] Viable cells produce no appreciable increases in fluorescence. Therefore, the fluorescence signal produced by the binding interaction with dead cell DNA is proportional to cytotoxicity.\nThe mixture of Hek293 cell suspension and reagents were dispensed at 600cells/6 ul/well in 1536-well tissue culture treated black solid bottom plates using a Multidrop dispenser. After the assay plates were incubated at a 37 C/5% CO2 incubator for 5 hours, 23 nL of compounds dissolved in DMSO, positive and negative controls was transferred to the assay plate by a pintool work station. The plates were incubated at 37 C for 40 hours. The fluorescence intensity were measured at 0h, 8h, 16h, 24h, 32h and 40h time points using ViewLux plate reader during compound treatment.", "values": [{"smiles": "Clc1sc(Cl)c(Cl)c1Cl", "Potency": "inactive"}, {"smiles": "CCC(C)(CCC(C)C)C(=O)[O][Sn]([CH3])([CH3])[O]C(=O)C(C)(CC)CCC(C)C", "note": "(stereo not given)", "Potency": "inactive"}, {"smiles": "C=Cc1cccc(C)c1", "Potency": "inactive"}, {"smiles": "C#C[C@]1(OC(C)=O)CC[C@H]2[C@@H]3CCC4=C[C@@H](OC(C)=O)CC[C@@H]4[C@H]3CC[C@@]21C", "Potency": "inactive"}, {"smiles": "C/C=C/C=C/COC(=O)C(C)C", "Potency": "inactive"}, {"smiles": "COc1cc(/C=C/c2ccccc2)oc(=O)c1", "Potency": "inactive"}, {"smiles": "Cc1ccc(N/N=c2\\c(=O)cc/c(=N\\Nc3ccc(S(=O)(=O)O)cc3)c2=O)c(C)c1", "Potency": "inactive"}, {"smiles": "Nc1nc2c(ncn2COCCO)c(=O)[nH]1", "Potency": "inactive"}, {"smiles": "Cc1c(C)c2c(c(C)c1OC(=O)c1cccnc1)CC[C@@](C)(CCC[C@H](C)CCC[C@H](C)CCCC(C)C)O2", "Potency": "inactive"}, {"smiles": "Nc1cc(Cl)c(O)c(Cl)c1", "Potency": "inactive"}, {"smiles": "CCCCOC(=O)CC", "Potency": "inactive"}, {"smiles": "CC(N=C(NC#N)Nc1ccncc1)C(C)(C)C", "note": "(stereo not given)", "Potency": "inactive"}, {"smiles": "Fc1ccc(C(c2ccc(F)cc2)N2CCNCC2)cc1", "Potency": "inactive"}, {"smiles": "CC1=CCC(=C(C)C)CC1", "Potency": "inactive"}, {"smiles": "COc1ccc2c(c1)c(CC(=O)OC/C=C(\\C)CC/C=C(\\C)CCC=C(C)C)c(C)n2C(=O)c1ccc(Cl)cc1", "Potency": "inactive"}, {"smiles": "O=C(Oc1ccccc1)Oc1ccccc1", "Potency": "inactive"}, {"smiles": "CC(C)(C)c1ccc(C(O)CCCN2CCC(C(O)(c3ccccc3)c3ccccc3)CC2)cc1", "note": "(stereo not given)", "Potency": "9.52 µM (active)"}, {"smiles": "O=C(Nc1ccc2c(O)c(N=Nc3ccc(N=Nc4ccc(S(=O)(=O)O)cc4)cc3)c(S(=O)(=O)O)cc2c1)c1ccccc1", "Potency": "inactive"}, {"smiles": "OC12N=C(c3ccccc3)SC1Cc1cc(Cl)ccc12", "note": "(stereo not given)", "Potency": "inactive"}, {"smiles": "CCCCCCCCCCCCCCCC[N+](C)(C)CC", "Potency": "43.8 µM (active) and 23.9 µM (active)"}, {"smiles": "Cc1cccc(C(=O)O)c1O", "Potency": "inactive"}, {"smiles": "C#C[C@]1(OC(C)=O)CC[C@H]2[C@@H]3CCC4=C/C(=N/O)CC[C@@H]4[C@H]3CC[C@@]21CC", "Potency": "inactive"}, {"smiles": "COCCOc1cc2cc(C(=O)NC3CCN(C(C)C)CC3)n(CC(=O)Nc3ccc(Cl)cn3)c2cn1", "Potency": "inactive"}, {"smiles": "O=C(O)Cc1ccc2c(c1)C(=O)c1ccccc1CO2", "Potency": "inactive"}, {"smiles": "CCCC1CCC(=O)CC1", "Potency": "inactive"}, {"smiles": "CC1(C)[C@@H](O)CC[C@]2(C)[C@H]3C(=O)C=C4[C@@H]5C[C@@](C)(C(=O)O)CC[C@]5(C)CC[C@@]4(C)[C@]3(C)CC[C@@H]12", "Potency": "inactive"}, {"smiles": "O=C1c2ccccc2C(=O)N1SC1CCCCC1", "Potency": "13.8 µM (active) and 34.7 µM (active)"}, {"smiles": "CN(C)Cc1ccccc1O", "Potency": "inactive"}, {"smiles": "OC1CCCc2ccccc21", "note": "(stereo not given)", "Potency": "inactive"}, {"smiles": "CCCCCC(C)OC(=O)COc1ccc(Cl)c2cccnc12", "note": "(stereo not given)", "Potency": "inactive"}, {"smiles": "CN1CCN(Cc2cc(-c3ccc4[nH]c(=O)oc4c3)co2)[C@@H](c2ccc(F)cc2)C1", "Potency": "inactive"}, {"smiles": "O=c1[nH]c2ccccc2n1CCCN1CCN(C(c2ccccc2)c2ccccc2)CC1", "Potency": "inactive"}, {"smiles": "CC(=O)CC(=O)Nc1ccc(S(=O)(=O)O)cc1", "Potency": "inactive"}, {"smiles": "CC(C)(C)CC(C)(C)c1ccc(Nc2ccc(C(C)(C)CC(C)(C)C)cc2)cc1", "activity change": "4.29% [at 6.97 µM, stronger effect = higher value] (inactive)"}, {"smiles": "C=CC(=O)OCCOC(=O)C=C", "Potency": "inactive"}, {"smiles": "CC(CCc1ccccc1)NCC(O)c1ccc(O)c(C(N)=O)c1", "note": "(stereo not given)", "Potency": "inactive"}, {"smiles": "Clc1nnc(Cl)c2ccccc12", "Potency": "inactive"}, {"smiles": "CNC(=O)c1ccccc1Sc1ccc2c(/C=C/c3ccccn3)n[nH]c2c1", "Potency": "inactive"}, {"smiles": "CCC(C)n1ncn(-c2ccc(N3CCN(c4ccc(OC[C@H]5CO[C@](Cn6cncn6)(c6ccc(Cl)cc6Cl)O5)cc4)CC3)cc2)c1=O", "note": "(stereo not given in full)", "Potency": "inactive"}, {"smiles": "Cc1cc(C)c(/C=C2\\C(=O)Nc3ccccc32)[nH]1", "Potency": "10.7 µM (active)"}]}]}
